High-throughput results: PubChem BioAssay, Buhrlage Lab, Dana-Farber Cancer Institute and Novartis Institutes for BioMedical Research (Cambridge, Mass)
This is a sample that favours compounds with a hit; in the whole collection about 7% have one here.
USP28 block: blocks human USP28 ubiquitin-rhodamine cleavage; 47,000 tested, 3% active; purified USP28, Ub-rhodamine cleavage fluorescence, 30 min; inhibition, % at 25 µM
Target sequence (Q96RU2 whole entry, looked up): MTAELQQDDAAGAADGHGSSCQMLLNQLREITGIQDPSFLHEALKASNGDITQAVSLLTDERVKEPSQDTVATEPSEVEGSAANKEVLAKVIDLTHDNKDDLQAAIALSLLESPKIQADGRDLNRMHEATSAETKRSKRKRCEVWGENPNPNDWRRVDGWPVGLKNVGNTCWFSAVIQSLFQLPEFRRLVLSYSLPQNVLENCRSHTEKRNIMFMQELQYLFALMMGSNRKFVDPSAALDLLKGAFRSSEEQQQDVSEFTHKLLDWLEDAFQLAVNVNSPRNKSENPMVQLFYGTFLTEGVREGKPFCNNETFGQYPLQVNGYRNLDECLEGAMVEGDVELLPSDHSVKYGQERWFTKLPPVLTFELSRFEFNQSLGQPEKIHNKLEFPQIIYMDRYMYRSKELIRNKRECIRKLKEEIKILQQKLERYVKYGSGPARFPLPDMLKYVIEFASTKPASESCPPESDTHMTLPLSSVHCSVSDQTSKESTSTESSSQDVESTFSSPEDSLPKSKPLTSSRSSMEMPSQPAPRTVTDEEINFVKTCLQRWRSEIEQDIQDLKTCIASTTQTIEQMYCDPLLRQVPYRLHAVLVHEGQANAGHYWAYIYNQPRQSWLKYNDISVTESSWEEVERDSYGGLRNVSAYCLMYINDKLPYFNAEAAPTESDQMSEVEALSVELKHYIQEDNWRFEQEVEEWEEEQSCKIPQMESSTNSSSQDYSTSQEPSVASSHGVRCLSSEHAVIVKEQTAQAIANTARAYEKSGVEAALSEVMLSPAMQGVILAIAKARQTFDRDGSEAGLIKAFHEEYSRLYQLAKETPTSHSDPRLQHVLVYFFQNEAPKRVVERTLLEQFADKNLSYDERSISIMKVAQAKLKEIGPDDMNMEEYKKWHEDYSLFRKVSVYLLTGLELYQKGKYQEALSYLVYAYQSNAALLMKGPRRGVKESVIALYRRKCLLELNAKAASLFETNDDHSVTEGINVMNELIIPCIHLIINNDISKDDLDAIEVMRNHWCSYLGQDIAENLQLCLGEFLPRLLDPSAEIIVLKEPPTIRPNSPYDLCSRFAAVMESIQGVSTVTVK
USP30 block: inhibitors of human USP30 deubiquitinase | purified USP30, Ub-rhodamine cleavage fluorescence | inhibition, % at 25 µM | AID 1645860 | 47,000 tested, 5.3% active
A number is an active result; 0 = inactive. Cut-off read from the data, not from the text of the source: active = inhibition above about 30%; inactive = the rest.

SMILES	USP28 block	USP30 block
CC(C)CCN1C[C@@]23CN(C(=O)c4ccccc4)C[C@@H](C[C@@H]2S1(=O)=O)O3	0	0
Cc1ccc(N2CC(C(=O)NCCc3ccc(Cl)cc3)CC2=O)cc1 (stereo not given)	0	0
Cc1nc(-c2ccc(NC(=O)N3CCN(c4cccc(Cl)c4)CC3)cc2)no1	0	0
COc1ccc(C2c3c(-c4ccccc4O)n[nH]c3C(=O)N2Cc2ccco2)cc1OC (stereo not given)	0	0
Cc1ccc(NC(=O)C2C3C=CC4(O3)C2C(=O)N(CCCN2CCN(Cc3ccccc3)CC2)C4C(=O)NC2CCCCC2)cc1C (stereo not given)	0	0
CCN1CCN(c2ncc(C(=O)N3CCN(c4ccccc4F)CC3)c(C)n2)CC1	0	0
Cc1cc(C)cc(-n2ccn3c(CCC(=O)Nc4ccc(F)cc4)nnc3c2=O)c1	0	49.2
Cc1ccc(C(=O)Nc2ncc3c(n2)CC(C)(C)CC3=O)cc1	0	37
O=C(NC1CCCCC1)N1CCc2[nH]cnc2C1c1ccncc1 (stereo not given)	0	0
Cc1nc(C2CCCCN2C(=O)c2ccc3ncccc3c2)ncc1C(=O)N1CCOCC1 (stereo not given)	0	0
O=C1C/C(=C\c2cccc([N+](=O)[O-])c2)Cc2ccccc21	0	38
O=c1[nH]c(=O)n(Cc2ccco2)c2c1CN(Cc1ccccc1)CN2	0	0
Cc1cc(NC(=O)c2cn(-c3ccc(S(=O)(=O)N4CCCC4)cn3)cn2)ccc1F	0	0
CSc1nc(Cc2ccc(Cl)cc2)nc2ccccc12	55.5	0
CCCN1Cc2cccc(C(=O)NCCc3ccccc3)c2C1=O	31	0
COc1cccc(-c2cc(C(=O)N3CCC4(CC3)OCCO4)[nH]n2)c1	0	0
CCC(=O)Nc1ccccc1-c1nc2ccccc2n(CC(=O)Nc2cc(OC)ccc2OC)c1=O	40	85
COc1ccccc1CNC(=O)c1ccccc1OCc1ccc(F)cc1	0	38
COc1ccc(-c2cc3nc([C@H](C)NC(=O)Cc4cccc(F)c4)nn3cn2)cc1	0	60
COc1ccc(NC(=O)CSc2ncnc3c2sc2nc(CC(C)C)c4c(c23)CCC4)cc1	0	0
Cc1ccc(CN2CCCn3nc(C(=O)NCc4ccccc4F)cc3C2=O)cc1	0	0
Cc1cc(C)c(S(=O)(=O)N2CCC(C(=O)OC(C)C(=O)Nc3ccccc3-c3ccccc3)CC2)c(C)c1 (stereo not given)	0	0
Cn1cccc1/C(C#N)=C\c1ccc(C#N)cc1	0	0
CCn1c(-c2cc(NC(=O)COC)n[nH]2)c(C)c2ccccc21	0	0
CN1C(=O)c2cccnc2Sc2cc(NC(=O)CCc3ccccc3)ccc21	0	0
SMILES	USP28 block	USP30 block
COc1cccc(-n2nnnc2SCC(=O)NCCc2c[nH]c3cc(OC)ccc23)c1	0	0
COc1ccc2c(c1)c(=O)c(C(=O)c1ccc(Cl)cc1)cn2CC(=O)Nc1ccc(Cl)cc1	0	0
O=C(O)c1cc(NC(=O)C(Sc2cccc(NC(=O)c3ccccc3F)c2)c2ccccc2)ccc1O (stereo not given)	0	0
Clc1cccc(-n2cc(-c3ccccc3)c3c(NCc4ccccn4)ncnc32)c1	53	75
CN(CCCN1C(=O)C2C(C(=O)Nc3cccc(Cl)c3)C3C=CC2(O3)C1C(=O)NC1CCCCC1)Cc1ccccc1 (stereo not given)	0	0
Cc1ccc(S(=O)(=O)N2CCOCC2)cc1NC(=O)COC(=O)CCCc1c[nH]c2ccccc12	0	0
C[C@H](NC(=O)c1ccccc1F)c1nc2cc(-c3ccccc3F)ncn2n1	0	0
COc1ccc(-c2cc3nc([C@H](C)NC(=O)Cc4cc(F)ccc4F)nn3cn2)cc1	0	37
O=C(Cc1ccc(S(=O)(=O)N2CCOCC2)s1)N1CCCCC1	0	0
CC1Cc2ccccc2N1C(=O)Cn1c(CC(=O)N2CCCC2)nc2ccccc21 (stereo not given)	0	0
COc1ccc(OC)c(-c2cc(C(=O)Nc3c(C)nn(Cc4ccccc4)c3C)no2)c1	80	0
c1ccc(-c2nnc3n2-c2ccccc2SC3)cc1	0	31
Cc1cc(F)ccc1NC(=O)c1cnc2sc3c(n2c1=O)CCCC3	0	0
CCCCN1C(=O)c2ccc(-c3ccco3)n2CC1(C)C(=O)NC1CCCCC1 (stereo not given)	0	0
COc1ccccc1C(=O)N(Cc1ccccc1)C(C)(C)c1ccccc1	0	36.4
Cc1ccc(C(C)C)cc1OCCOCCN1CCNCC1	60	0
Cc1ccc(COc2cc(C(=O)NCCc3ccccc3C)c3ccccc3n2)cc1	0	0
Cc1ccc(S(=O)(=O)N(CC(C)C)C2CCS(=O)(=O)C2)cc1 (stereo not given)	0	0
CC1CCN(C(=O)c2cn(-c3ccc(S(=O)(=O)N4CCCC(C)C4)cn3)cn2)CC1 (stereo not given)	0	0
Nc1ncnc2c1c(-c1ccccc1)c(-c1ccccc1)n2CCc1ccc(F)cc1	0	45
CC(C)n1c(C2CCN(C(=O)Nc3ccccc3)C2)nc2ccncc21 (stereo not given)	0	0
